Test [1] addresses Estrogen receptor (Homo sapiens) (UniProt P03372). In words: qHTS assay for small molecule antagonists of estrogen receptor alpha signaling (AID 588513; active = well fitted curve in the direction sought with a large enough effect in the signal ratio, with a control signal flat, not every such curve was filed as active; the % refers to the signal ratio; note: % is set by controls: 0 for no effect and ±100 for the full control effect). In outline:
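ER-alpha-UAS-bla GripTite HEK 293 cells in medium with 2% charcoal/dextran-treated FBS were preincubated 4 h at 37 C, dosed with compound (1:2 titration), stimulated with 0.5nM 17-beta-estradiol for 18 h, then read by CCF4 beta-lactamase fluorescence.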
On the technique in general: Quantitative high-throughput screening tests each substance at several concentrations.

The target is the same in test [2]. In words: qHTS assay for small molecule agonists of estrogen receptor alpha signaling (AID 588514).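 Note: 0% = vehicle only and 100% = reference agonist; nearly all actives have a fitted effect of over 70% in size.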 In a few lines: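 Efficacy is expressed against 20 nM 17-beta-estradiol (100%) and DMSO basal (0%); EC50 from Hill equation. Assay: beta-lactamase reporter in ER-alpha-UAS-bla HEK 293 cells, 18 h compound incubation, CCF4 detection.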
Test [3] has as its target Glucocorticoid receptor (Homo sapiens) (UniProt P04150). In words: qHTS assay for small molecule agonists of glucocorticoid receptor signaling (AID 588532; active = well fitted curve in the direction sought with a large enough effect in the signal ratio, with a control signal flat; the % refers to the signal ratio;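 note: 100% = dexamethasone at 0.1 µM and 0% = DMSO only wells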). The settings on record: HeLa MMTV-bla, beta-lactamase ratio, agonist, 18 h; stronger effect = higher value; percent of dexamethasone control, DMSO zero. In a few lines:
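MMTV-bla HeLa, beta-lactamase reporter; medium with 1% charcoal/dextran-stripped FBS; cpds up to 92 uM, 18 h, 37 C; CCF4 readout 460/530 nm; Hill fit → EC50, efficacy vs 0.1 uM dexamethasone = 100%.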

The target is the same in test [4]. In words: qHTS assay for small molecule antagonists of glucocorticoid receptor signaling (AID 588533; active = well fitted inhibition curve with a large enough effect in the signal ratio, with a control signal flat, not every such curve was filed as active; the % refers to the signal ratio;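 note: cells stimulated with 2 nM dexamethasone as agonist; % is set by controls: 0 for no effect and ±100 for the full control effect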). In outline:
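Antagonist-mode qHTS: compound titrations added to GRE-bla HeLa cells, then dexamethasone 2 nM final; 18 h, 37 C. CCF4 FRET fluorescence normalized to dexamethasone and DMSO; IC50 from Hill fit.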

In test [5] the target is Peroxisome proliferator-activated receptor delta (Homo sapiens) (UniProt Q03181). In words: qHTS assay for small molecule agonists of peroxisome proliferator-activated receptor delta signaling (AID 588534).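 Note: 0% = DMSO basal wells and 100% = positive control agonist at 10 µM.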 In a few lines:
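Agonist-mode qHTS; reporter cells, 5 hrs 37 C pre-incubation; compound titration, 18 hrs 37 C; CCF4 dye, 2 hrs RT; fluorescence read. EC50/efficacy via Hill fit.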

Test [6] addresses Peroxisome proliferator-activated receptor gamma (Homo sapiens) (UniProt P37231). In words: qHTS assay for small molecule antagonists of peroxisome proliferator-activated receptor gamma signaling (AID 588537; active = well fitted inhibition curve with a large enough effect in the signal ratio, with a control signal flat, not every such curve was filed as active; the % refers to the signal ratio;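 note: reporter cells co-stimulated with 50 nM rosiglitazone agonist during compound treatment; % of control where 0% means no effect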). In outline:
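Compounds are tested as concentration series for inhibition of rosiglitazone-driven (50 nM) reporter expression in GeneBLAzer PPAR-gamma-UAS-bla HEK293 cells. After 16 h at 37 C, CCF4 substrate is added for 2 h at room temperature and blue/green fluorescence is measured.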

The nature of test [7]: qHTS assay for small molecule agonists of the antioxidant response element (ARE) signaling pathway (AID 651741; active = well fitted activation curve with a large enough effect in the signal ratio; the % refers to the signal ratio; note: potency is the fitted concentration of half-maximal effect; for activation: % of control where 0% means no effect). In a few lines: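 Reporter: beta-lactamase under ARE, stably in HepG2. Exposure: 16 h, 37 C, compounds delivered in DMSO by pin tool after 5 h cell preincubation. Readout: FRET substrate fluorescence after 2 h at RT.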
A short description of test [8]: qHTS assay for small molecule activators of the nuclear factor-kappa B (NF-kB) signaling pathway (AID 651749; active = well fitted activation curve with a large enough effect in the signal ratio; the % refers to the signal ratio; note: % of control where 0% means no effect). Particulars: NF-kB-bla ME-180 cells, beta-lactamase FRET ratio, 16 h; stronger effect = higher value. In outline:
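Human ME-180 cervical cells with an NF-kB-bla construct; compounds added via 23 nL pin transfer, DMSO as vehicle; incubation 16 hr. Reporter activity measured by FRET disruption.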

The nature of test [9]: qHTS assay for small molecule disruptors of the mitochondrial membrane potential - 1 hr assay (AID 651754). Note: % is set by controls: 0 for no effect and ±100 for the full control effect; nearly all actives have a fitted effect of over 35% in size. In a few lines: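 Loss of mitochondrial potential shifts the cationic dye from red mitochondrial aggregates to green cytoplasmic monomers. Cells (HepG2) are treated with compound for 1 hr before a 30 min dye incubation at 37C.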
Test [10] is described as follows: qHTS assay for small molecule disruptors of the mitochondrial membrane potential - 5 hr assay (AID 651755). Note: % is set by controls: 0 for no effect and ±100 for the full control effect; nearly all actives have a fitted effect of over 40% in size. In outline: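 Seed HepG2 overnight, add compound, incubate 5 hr at 37C and 5% CO2, stain 30 min with Mito-MPS, then measure monomer (490/535 nm) and aggregate (540/590 nm) fluorescence.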
The nature of test [11]: qHTS assay for small molecule agonists of the antioxidant response element (ARE) signaling pathway measured by Nrf2-dependant transcriptional activity (AID 720636; active = well fitted curve in the direction sought with a large enough effect in the repeat runs; an effect the other way counts as inactive or inconclusive;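 note: HepG2 cells with an ARE-driven luciferase reporter; % of control where 0% means no effect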). In a few lines:
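In HepG2 cells engineered with an Nrf2-responsive luciferase gene, ARE induction was quantified as luminescence after 16 hr compound treatment at 37 C.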

A short description of test [12]: Cell Viability - SK-N-SH (AID 435).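 Note: potency is the fitted concentration of half-maximal effect; compound exposure lasted 40 h at 37 °C.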 The settings on record: SK-N-SH neuroblastoma cell viability qHTS. In outline:
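SK-N-SH human neuroblastoma cells (1500/well) were exposed to compounds in complete medium for 40 h at 37 °C, and intracellular ATP was then measured by CellTiter-Glo luminescence. AC50 was taken from Hill fits, normalized to DMSO and 100 uM tamoxifen.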

A short description of test [13]: Cell Viability - NIH 3T3 (AID 541; active = well fitted curve in the direction sought with a large enough effect; an effect the other way counts as inactive or inconclusive; note: nearly all actives have a fitted effect of over 25% in size; note: potency is the fitted concentration of half-maximal effect;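 for activity change, negative = cytotoxicity: plate controls were DMSO alone for no effect and tamoxifen positive control for full effect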). The settings on record: NIH 3T3 cell viability, qHTS; activity change, negative = cytotoxicity: at 92.2 µM (top of the series). In a few lines: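 Cells seeded at 1000/well, rested 5 hr at 37 °C, then dosed and incubated 40 hr at 37 °C. CellTiter-Glo added, 20 min room temperature, luminescence read. AC50 by Hill fit.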
Test [14] is described as follows: Cell Viability - H-4-II-E (AID 543; active = well fitted curve in the direction sought with a large enough effect; an effect the other way counts as inactive or inconclusive; note: nearly all actives have a fitted effect of over 35% in size; note: potency is the fitted concentration of half-maximal effect). In outline:
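Cells seeded at 1500 per well and rested 5 hr; compounds added; 40 hr incubation at 37 °C; CellTiter-Glo added, 20 min at room temperature; luminescence read. Hill-equation fits gave AC50.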

A short description of test [15]: MultiTox-Fluor Cytotoxicity Assay - LYMP1-001 - Live Cells (AID 947; active = well fitted curve in the direction sought with a large enough effect; an effect the other way counts as inactive or inconclusive;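 note: 0% = DMSO only and full inhibition = tetraoctylammonium bromide control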).
The target of test [16] is Thyroid hormone receptor beta (Homo sapiens) (UniProt P10828). In words: qHTS assay for small molecule antagonists of thyroid hormone receptor beta signaling (AID 588547; active = well fitted inhibition curve with a large enough effect in the signal ratio, with a control signal flat, not every such curve was filed as active; the % refers to the signal ratio;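 note: cells stimulated with 0.4 nM T3 agonist during compound exposure; % is set by controls: 0 for no effect and ±100 for the full control effect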). The settings on record: TR-UAS-bla HEK293, beta-lactamase ratio, antagonist mode, 18 h. In a few lines: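 TR-UAS-bla GripTite HEK293 cells in 2% charcoal/dextran FBS medium were preincubated 4 h at 37 C, given compound (0.59 nM to 92 uM) plus 0.4 nM T3 (final) for 18 h, then CCF4 for 2 h at RT; Hill fit gave IC50.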
Thyroid hormone receptor beta (Homo sapiens), sequence (P10828 whole entry, looked up): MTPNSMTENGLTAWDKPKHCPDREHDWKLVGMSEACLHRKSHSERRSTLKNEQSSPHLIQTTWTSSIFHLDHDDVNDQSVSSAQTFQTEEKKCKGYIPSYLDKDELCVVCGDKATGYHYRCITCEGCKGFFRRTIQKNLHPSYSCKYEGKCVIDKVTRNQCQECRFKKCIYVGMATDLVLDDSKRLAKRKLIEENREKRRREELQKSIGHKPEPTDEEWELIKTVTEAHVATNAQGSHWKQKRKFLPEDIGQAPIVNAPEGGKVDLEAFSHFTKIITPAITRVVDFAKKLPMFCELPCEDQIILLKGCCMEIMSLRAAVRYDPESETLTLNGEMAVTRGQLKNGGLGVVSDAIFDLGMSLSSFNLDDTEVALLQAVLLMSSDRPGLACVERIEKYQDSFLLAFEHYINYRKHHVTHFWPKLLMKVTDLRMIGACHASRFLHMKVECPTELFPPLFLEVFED

Test [17] concerns the target Nuclear receptor ROR-gamma (Homo sapiens) (UniProt P51449). In words: qHTS assay for small molecule antagonists of the retinoid-related orphan receptor gamma (ROR-gamma) signaling pathway (AID 651802; active = well fitted curve in the direction sought with a large enough effect; an effect the other way counts as inactive or inconclusive;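 note: CHO cells with doxycycline-induced ROR-gamma expression; % is set by controls: 0 for no effect and ±100 for the full control effect; nearly all actives have a fitted effect of over 60% in size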). In outline:
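Steps: cells dispensed; compound or DMSO transferred by pin tool; doxycycline added to induce the ROR response element-driven luciferase; plates held 16hr at 37C; ONE-Glo added and luminescence measured.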

Test [18] can be described thus: qHTS assay for small molecule antagonists of peroxisome proliferator-activated receptor delta signaling (AID 588535; active = well fitted inhibition curve with a large enough effect in the signal ratio, with a control signal flat, not every such curve was filed as active; the % refers to the signal ratio;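 for max response: cells co-treated with a PPAR-delta agonist as stimulator during compound exposure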). Particulars: HEK293T PPARd-UAS-bla, beta-lactamase FRET ratio, 18 h; 460 nm channel. In outline:
(§1)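 Inhibition of PPAR-delta response element-driven beta-lactamase expression is measured in HEK293T cells exposed to a compound titration series for 18 hrs at 37 C. Half-maximal inhibition comes from Hill equation fitting.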

Test [19] addresses Peroxisome proliferator-activated receptor delta (Homo sapiens) (UniProt Q03181). The description is as above. In outline:
as §1

The target in test [20] is Vitamin D3 receptor (Homo sapiens) (UniProt P11473). In words: qHTS assay for small molecule antagonists of vitamin D receptor signaling (AID 588541).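 Note: receptor activated by calcitriol during compound treatment; % is set by controls: 0 for no effect and ±100 for the full control effect.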 In a few lines: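 VDR-UAS-bla HEK293T cells (2000/well, 2% charcoal-stripped FBS) were treated with titrated compounds plus 1-alpha,25-dihydroxyvitamin D3 (50 nM or 3 nM final) for 16 h at 37 C. CCF4 beta-lactamase fluorescence was read; Hill fits gave IC50.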
Vitamin D3 receptor (Homo sapiens), sequence (P11473 whole entry, looked up): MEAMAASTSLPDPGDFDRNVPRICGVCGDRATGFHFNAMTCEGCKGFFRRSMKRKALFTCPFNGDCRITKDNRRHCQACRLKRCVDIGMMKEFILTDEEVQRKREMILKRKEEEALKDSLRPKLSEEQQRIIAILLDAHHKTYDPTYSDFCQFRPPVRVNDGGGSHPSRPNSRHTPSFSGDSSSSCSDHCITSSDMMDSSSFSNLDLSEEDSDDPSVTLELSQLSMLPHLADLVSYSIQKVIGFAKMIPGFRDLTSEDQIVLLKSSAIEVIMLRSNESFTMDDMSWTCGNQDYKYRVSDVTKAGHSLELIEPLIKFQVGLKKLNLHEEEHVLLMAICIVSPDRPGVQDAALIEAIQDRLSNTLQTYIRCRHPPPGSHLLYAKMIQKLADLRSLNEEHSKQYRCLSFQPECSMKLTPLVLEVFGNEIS

Where “and” joins values, the source holds several entries; their conditions need not be identical. Equal entries are not always repeated. Records with an inconclusive call do not appear. Calls of active or inactive are those of the source. Unless noted, calls come from the whole dose curve.

Nuclear receptor ROR-gamma (Homo sapiens), sequence (P51449 whole entry, looked up): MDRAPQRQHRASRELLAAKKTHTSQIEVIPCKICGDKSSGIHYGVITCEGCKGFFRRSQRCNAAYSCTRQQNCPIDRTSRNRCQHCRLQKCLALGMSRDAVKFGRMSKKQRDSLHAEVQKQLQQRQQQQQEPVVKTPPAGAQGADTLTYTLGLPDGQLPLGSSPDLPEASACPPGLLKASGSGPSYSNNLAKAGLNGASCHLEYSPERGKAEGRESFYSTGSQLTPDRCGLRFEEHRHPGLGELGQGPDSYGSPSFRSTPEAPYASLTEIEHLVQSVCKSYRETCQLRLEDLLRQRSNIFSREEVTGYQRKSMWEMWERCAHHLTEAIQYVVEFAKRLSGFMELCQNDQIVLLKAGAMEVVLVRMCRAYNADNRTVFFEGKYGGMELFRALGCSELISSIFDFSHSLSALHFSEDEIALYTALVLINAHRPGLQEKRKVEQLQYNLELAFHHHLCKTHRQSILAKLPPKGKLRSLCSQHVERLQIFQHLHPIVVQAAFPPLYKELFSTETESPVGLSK
Peroxisome proliferator-activated receptor gamma (Homo sapiens), sequence (P37231 whole entry, looked up): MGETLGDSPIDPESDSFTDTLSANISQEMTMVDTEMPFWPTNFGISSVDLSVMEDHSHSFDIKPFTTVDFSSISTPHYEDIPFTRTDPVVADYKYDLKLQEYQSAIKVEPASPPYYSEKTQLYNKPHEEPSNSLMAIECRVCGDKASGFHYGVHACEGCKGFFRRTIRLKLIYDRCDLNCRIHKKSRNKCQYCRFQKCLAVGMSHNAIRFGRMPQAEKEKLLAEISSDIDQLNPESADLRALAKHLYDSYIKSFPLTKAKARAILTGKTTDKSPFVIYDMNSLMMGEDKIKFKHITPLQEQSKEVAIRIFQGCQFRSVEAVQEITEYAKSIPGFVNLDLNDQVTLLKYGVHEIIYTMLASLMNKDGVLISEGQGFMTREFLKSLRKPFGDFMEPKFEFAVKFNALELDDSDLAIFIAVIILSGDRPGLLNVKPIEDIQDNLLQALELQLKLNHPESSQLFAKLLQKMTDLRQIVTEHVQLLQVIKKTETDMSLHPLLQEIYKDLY
Peroxisome proliferator-activated receptor delta (Homo sapiens), sequence (Q03181 whole entry, looked up): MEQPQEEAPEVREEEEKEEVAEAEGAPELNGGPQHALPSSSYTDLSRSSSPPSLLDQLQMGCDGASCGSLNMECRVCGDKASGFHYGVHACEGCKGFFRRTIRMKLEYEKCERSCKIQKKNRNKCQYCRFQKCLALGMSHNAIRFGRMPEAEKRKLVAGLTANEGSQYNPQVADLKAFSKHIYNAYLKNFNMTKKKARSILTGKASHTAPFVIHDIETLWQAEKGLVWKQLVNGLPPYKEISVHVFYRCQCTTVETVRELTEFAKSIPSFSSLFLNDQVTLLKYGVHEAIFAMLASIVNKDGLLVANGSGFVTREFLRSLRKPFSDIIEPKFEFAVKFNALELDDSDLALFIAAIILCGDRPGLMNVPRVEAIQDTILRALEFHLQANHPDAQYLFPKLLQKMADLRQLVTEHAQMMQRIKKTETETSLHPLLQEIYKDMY
Estrogen receptor (Homo sapiens), sequence (P03372 whole entry, looked up): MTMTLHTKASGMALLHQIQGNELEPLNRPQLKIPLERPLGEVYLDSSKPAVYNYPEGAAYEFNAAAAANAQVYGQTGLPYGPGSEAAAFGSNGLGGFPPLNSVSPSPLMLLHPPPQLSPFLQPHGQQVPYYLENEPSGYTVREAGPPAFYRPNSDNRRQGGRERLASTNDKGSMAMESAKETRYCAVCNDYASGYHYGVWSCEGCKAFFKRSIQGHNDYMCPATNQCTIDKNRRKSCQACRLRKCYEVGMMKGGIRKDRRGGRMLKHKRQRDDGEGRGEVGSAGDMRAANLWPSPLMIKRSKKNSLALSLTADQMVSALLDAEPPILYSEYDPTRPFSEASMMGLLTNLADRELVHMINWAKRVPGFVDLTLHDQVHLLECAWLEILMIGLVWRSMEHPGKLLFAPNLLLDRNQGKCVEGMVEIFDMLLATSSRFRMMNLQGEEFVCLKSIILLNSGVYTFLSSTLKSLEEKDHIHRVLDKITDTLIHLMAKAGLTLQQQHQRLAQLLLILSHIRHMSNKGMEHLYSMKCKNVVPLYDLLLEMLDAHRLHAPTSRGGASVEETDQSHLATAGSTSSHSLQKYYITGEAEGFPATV
Glucocorticoid receptor (Homo sapiens), sequence (P04150 whole entry, looked up): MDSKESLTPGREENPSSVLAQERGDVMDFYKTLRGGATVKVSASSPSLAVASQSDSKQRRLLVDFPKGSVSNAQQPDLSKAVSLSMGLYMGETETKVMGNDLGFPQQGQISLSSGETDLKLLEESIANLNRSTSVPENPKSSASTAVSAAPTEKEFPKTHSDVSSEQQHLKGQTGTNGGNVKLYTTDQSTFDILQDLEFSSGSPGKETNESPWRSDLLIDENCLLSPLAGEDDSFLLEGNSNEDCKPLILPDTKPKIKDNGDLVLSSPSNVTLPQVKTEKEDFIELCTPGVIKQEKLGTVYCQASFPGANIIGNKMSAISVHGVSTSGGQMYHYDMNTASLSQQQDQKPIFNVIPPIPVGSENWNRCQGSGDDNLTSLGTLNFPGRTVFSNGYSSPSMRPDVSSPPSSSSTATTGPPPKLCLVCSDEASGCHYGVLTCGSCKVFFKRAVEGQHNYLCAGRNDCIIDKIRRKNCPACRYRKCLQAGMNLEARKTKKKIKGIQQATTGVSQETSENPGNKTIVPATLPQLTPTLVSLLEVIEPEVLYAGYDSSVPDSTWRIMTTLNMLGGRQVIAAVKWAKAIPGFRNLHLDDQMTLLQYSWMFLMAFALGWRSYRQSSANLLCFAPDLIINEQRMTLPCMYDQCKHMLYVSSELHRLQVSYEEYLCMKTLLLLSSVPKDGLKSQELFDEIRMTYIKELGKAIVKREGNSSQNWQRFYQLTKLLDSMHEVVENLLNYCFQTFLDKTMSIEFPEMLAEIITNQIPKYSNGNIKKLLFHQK

With `CN1CSC(=S)N(C)C1`, the Potency entry in test [1], in test [2], in [6], in [9], in test [10] and in test [11] was “inactive” each time. Moreover, the activation in test [3] was 6.16% (inactive); in [8] it was -0.197% (inactive) and -1.34% (inactive). Further, the result in [4] and in test [5] was inactive. For the same compound, the Potency in test [7] was 42.2 µM (active) and 27.3 µM (active).
With `Nc1cc(Cl)ccc1Cl`, in test [12], the Potency is > 92 µM (inactive). Also, the Potency result in test [13], in test [14] and in test [17] was “inactive” throughout. Also, the result in test [15], in [4] and in [5] was inactive. Further, the activation in test [3] is -3.66% (inactive). Moreover, the activity change % (negative = inhibition) in test [16] is 16.8% (inactive).
Take `O=[N+]([O-])c1c(Cl)c(Cl)c(Cl)c(Cl)c1Cl`: the Potency is 31.6 µM (active) in [13]; 37.6 µM (active) and 24.3 µM (active) in [7]. Besides, the Potency result in test [14], in [1], in [2], in test [9], in test [10] and in test [17] was “inactive” throughout. For the same compound, the Potency entry in test [11] was “inactive”. Moreover, the call in test [15], in [4], in test [5], in test [19] and in test [20] was inactive. Further, the activation in test [3] is -3.84% (inactive) and -0.795% (inactive); in [8] it was -2.45% (inactive) and -1.33% (inactive). Besides, the max response in [18] was 0.973%.
In the case of `CC(C)OC(=O)Cc1ccccc1`, in test [12], the Potency is > 92 µM (inactive). The Potency entry in [13], in test [14], in test [1], in test [2], in test [7] and in [9] was “inactive” throughout. The Potency entry in test [10], in test [17] and in [11] was “inactive” each time. For the same compound, the result in [15] and in test [4] was inactive. Besides, the activation in test [3] is 0.809% (inactive). In addition, the activity change % (negative = inhibition) in test [16] is -4.91% (inactive).
Take `N#CC(Br)Br`: the Potency in [12] is > 92 µM (inactive); in test [7], 42.2 µM (active). For the same compound, the outcome in test [15] and in test [19] was inactive. Moreover, the Potency result in test [1], in test [2], in test [6], in test [9], in [10] and in [17] was “inactive” each time. In addition, the Potency entry in test [11] is “inactive”. The values for the activation in test [3] and in test [8] were -5.99% (inactive) and -1.36% (inactive), respectively. For the same compound, in test [18], the max response was -6.9%. Besides, the activity change % (negative = inhibition) in test [16] was 17% (inactive).
`O=[N+]([O-])/C=C/c1ccccc1`: the Potency was 15.8 µM (active) in [13] and 5.01 µM (active) in [14]. The activation in test [3] is -1.34% (inactive); in test [8], -0.835% (inactive). For the same compound, the compound was classed as inactive in test [4], in [19] and in test [20]. In addition, the max response in [18] amounted to 20.9%. The Potency result in test [6], in test [9], in test [10], in [17] and in [11] was “inactive” throughout. Moreover, the activity change % (negative = inhibition) in test [16] was -15.9% (inactive).

The record behind these values is PubChem BioAssay (NCATS).
